From PubChem BioAssay (NCI) come the findings set out here.

About 83,000 compounds went through this panel and 20% of them were active in at least one assay; those are over-represented in the sample as a whole.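 Single-concentration screen, 48 h exposure, 96-well plates. Endpoint: percent growth. Below 10 = active.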 Unmarked numbers belong to inactive results. Activity calls are given as the source filed them.

Some test systems named below: NCI-H23 lung; NCI-H226 lung; NCI-H322M lung; HOP-62 NSCLC; NCI-H460 lung; HOP-92 NSCLC; NCI-H522 lung; A549/ATCC NSCLC; 786-0 renal; COLO 205 colon.
What all share (assay): NCI-60 one-dose screen, 48 h (100 = growth as untreated, 0 = no growth, -100 = all killed)
What all share (details): 10 µM unless noted

For `O=C(O)c1cccc2c1Cc1cc([N+](=O)[O-])ccc1-2`, the growth with NCI-H23 lung was 103%; in the test on NCI-H226 lung, 100%; in the test with NCI-H322M lung it was 109%; in the test with HOP-62 NSCLC it was 105%; in the test on NCI-H460 lung, 110%; with HOP-92 NSCLC, 82%. Further, the growth was 103% in the test with NCI-H522 lung, 107% with A549/ATCC NSCLC, 108% with 786-0 renal and 107% with COLO 205 colon.
Consider `C#Cc1cc2c(N)c(C(=O)c3cc(OC)c(OC)c(OC)c3)[nH]c2cc1OC`, for which the growth with NCI-H23 lung is 43.1%; in the test on NCI-H226 lung it was 50%; in the test on NCI-H322M lung, 43.2%; in the test on HOP-62 NSCLC, 24.4%; with NCI-H460 lung it was 15.6%; in the test on HOP-92 NSCLC, -4.39% (active). Moreover, the growth with NCI-H522 lung was -4.05% (active); with A549/ATCC NSCLC, 45.4%; with 786-0 renal, 46.8%; with COLO 205 colon, -16.3% (active).
Turning to `Cc1cc(C)n(Cc2cc(C(C)(C)C)cc(C(C)(C)C)c2)c(=O)c1C#N`, the growth with NCI-H23 lung was 101%; in the test with NCI-H226 lung, 93.3%; in the test on NCI-H322M lung, 92.5%; in the test with HOP-62 NSCLC, 96.3%; in the test on NCI-H460 lung, 93.9%; in the test with HOP-92 NSCLC, 86%. For the same compound, the growth was 83.9% with NCI-H522 lung, 98% with A549/ATCC NSCLC, 93.5% with 786-0 renal and 110% in the test on COLO 205 colon.
On to `Cc1cc2nc3c4cc(N)ccc4n(CCN(C)C)c3nc2cc1C`, for which the growth in the test on NCI-H23 lung was 6.58% (active); with NCI-H226 lung, 1.78% (active); with NCI-H322M lung, 7.13% (active); in the test with HOP-62 NSCLC it was 19%; in the test with NCI-H460 lung it was 0.661% (active); with HOP-92 NSCLC, 37.6%. The growth in the test on NCI-H522 lung is 13.2%; in the test with A549/ATCC NSCLC, 5.34% (active); with 786-0 renal, 26.2%; in the test with COLO 205 colon, -18.5% (active).
In the case of `COc1ccc2c(c1)c(-c1nc(-c3c[nH]c4ncccc34)cs1)cn2CCN`, the growth was 68% in the test with NCI-H23 lung; 70.6% in the test with NCI-H226 lung; 57.7% in the test on NCI-H322M lung; 58.3% in the test on HOP-62 NSCLC; 45% with NCI-H460 lung; 29% in the test on HOP-92 NSCLC. In addition, the growth was 65.6% in the test on NCI-H522 lung, 48.2% with A549/ATCC NSCLC, 72.1% in the test with 786-0 renal and 32.2% in the test with COLO 205 colon.
Consider `NC1=NN=C2N(N)C(=O)c3cnn(-c4ccccc4)c3N2c2nc(-c3ccccc3)cc(-c3ccccc3)c21`, for which the growth in the test on NCI-H23 lung is 94.1%; with NCI-H226 lung, 87.4%; in the test on NCI-H322M lung, 103%; in the test with HOP-62 NSCLC, 96.8%; in the test with NCI-H460 lung, 103%; in the test with HOP-92 NSCLC, 96.7%. Also, the growth was 74.9% in the test with NCI-H522 lung, 100% in the test with A549/ATCC NSCLC, 104% in the test with 786-0 renal and 116% with COLO 205 colon.
Consider `Cn1c(=O)c2c(ncn2CC(=O)Nc2ccc(S(N)(=O)=O)cc2)n(C)c1=O`, for which the growth in the test on NCI-H23 lung is 104%; in the test with NCI-H226 lung it was 105%; with NCI-H322M lung, 107%; in the test on HOP-62 NSCLC, 94.8%; in the test on NCI-H460 lung it was 108%; in the test on HOP-92 NSCLC it was 90.1%. The growth in the test on NCI-H522 lung was 86.7%; in the test on A549/ATCC NSCLC, 88.3%; in the test with 786-0 renal it was 94.9%; in the test on COLO 205 colon it was 105%.
For the compound `COc1cccc(-c2nn(-c3ccccc3)cc2-c2ccnc(NCCCNS(=O)(=O)c3ccc(C(F)(F)F)cc3)c2)c1`, the growth is 28.6% in the test with NCI-H23 lung; 36.6% in the test on NCI-H226 lung; 68.6% in the test on NCI-H322M lung; 61.3% with HOP-62 NSCLC; 25.4% in the test on NCI-H460 lung; 5.37% (active) with HOP-92 NSCLC. Further, the growth is 17.4% in the test with NCI-H522 lung, 24.4% with A549/ATCC NSCLC, 16.1% in the test on 786-0 renal and -1.71% (active) in the test with COLO 205 colon.
As for `COc1ccc(-c2nc3ccccn3c2-c2nc3ccc(Cl)cc3[nH]2)cc1`, the growth was 98.3% in the test with NCI-H23 lung; 90.1% with NCI-H226 lung; 103% with NCI-H322M lung; 114% with HOP-62 NSCLC; 98.8% with NCI-H460 lung; 85% in the test with HOP-92 NSCLC. Further, the growth in the test with NCI-H522 lung is 73.9%; with A549/ATCC NSCLC, 92.5%; in the test on 786-0 renal, 97.6%; with COLO 205 colon it was 110%.
On to `Cc1ccc(S(=O)(=O)Nc2ccc(-c3cc(-c4cccc(F)c4)c(C#N)c(N)n3)cc2)cc1`, for which the growth was 55.3% with NCI-H23 lung; 36.7% with NCI-H226 lung; 72.2% with NCI-H322M lung; 53.1% with HOP-62 NSCLC; 93.3% in the test on NCI-H460 lung; -39.3% (active) in the test on HOP-92 NSCLC. Further, the growth was -71.4% (active) in the test with NCI-H522 lung, 33% in the test with A549/ATCC NSCLC, 13.4% with 786-0 renal and 23.9% in the test on COLO 205 colon.
With `Cc1c(C)c2c(c(C)c1NC(=O)CCCCCCC(=O)O)CCC(C)(CCCC(C)CCCC(C)CCCC(C)C)O2` (stereo not given), the growth in the test on NCI-H23 lung was 85.7%; in the test with NCI-H226 lung, 95.2%; in the test with NCI-H322M lung, 91.7%; in the test with HOP-62 NSCLC, 109%; in the test with NCI-H460 lung it was 69.7%; with HOP-92 NSCLC it was 82%. In addition, the growth was 52% with NCI-H522 lung, 20.4% in the test with A549/ATCC NSCLC, 75.2% in the test with 786-0 renal and 98.4% in the test with COLO 205 colon.
Consider `Cc1cccc2c1NC(=O)[C@@]21[C@H](C(=O)c2ccccc2)[C@]2(C(=O)Nc3ccccc32)[C@H]2CCCN21`, for which the growth with NCI-H23 lung is 38.4% [100 µM]; in the test on NCI-H226 lung it was 13% [100 µM]; in the test with NCI-H322M lung, 48.8% [100 µM]; in the test with HOP-62 NSCLC, 4.33% [100 µM] (active); in the test on NCI-H460 lung, 12.3% [100 µM]; with HOP-92 NSCLC, -25.2% [100 µM] (active). The growth in the test on NCI-H522 lung was 17% [100 µM]; in the test on A549/ATCC NSCLC it was 15% [100 µM]; in the test with 786-0 renal, 15.3% [100 µM]; in the test with COLO 205 colon, 33.1% [100 µM].
With `Cc1ccc2c(c1)c(-c1nc(-c3c[nH]c4ncccc34)cs1)cn2C`, the growth in the test with NCI-H23 lung was 71.9%; in the test with NCI-H226 lung it was 88.9%; in the test on NCI-H322M lung it was 73.1%; with HOP-62 NSCLC it was 105%; in the test on NCI-H460 lung, 56.8%; in the test with HOP-92 NSCLC it was 83.8%. Besides, the growth is 70.5% in the test on NCI-H522 lung, 87.8% in the test on A549/ATCC NSCLC, 83% in the test with 786-0 renal and 112% in the test on COLO 205 colon.
